# Measurements as given in PubChem BioAssay (NCATS).
# Several values for one entry are separate records, joined by “and”; a condition that tells them apart may be missing. Equal entries are not always repeated. Inconclusive results are not listed. Unmarked numbers belong to inactive results. Activity calls are given as the source filed them.
# Assay: qHTS assay for small molecule activators of the p53 signaling pathway (AID 651743; active = well fitted activation curve with a large enough effect in the signal ratio, not every such curve was filed as active; the % refers to the signal ratio; also: potency is read from the fitted curve at half-maximal effect; as to activation: series mostly up to about 92 µM; % of control where 0% means no effect)
# Settings: HCT-116 p53RE-bla, beta-lactamase FRET ratio, 16 h; activation: active compounds read high
# Procedure, shortened: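 p53RE-bla HCT-116 cells carrying a beta-lactamase reporter under p53 response elements were exposed to compounds for 16 hours at 37 C. Reporter activity read as fluorescence after 2 hours at room temperature with LiveBLAzer B/G FRET substrate.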
SMILES,activation,Potency
CCCCCCCCCCCCCC(=O)OC(C)C,-0.604%,–
COc1cc([C@H]2Oc3cc([C@H]4Oc5cc(O)cc(O)c5C(=O)[C@@H]4O)ccc3O[C@@H]2CO)ccc1O,-9.47%,–
CCCCCCCCOc1ccc(C(=O)c2ccccc2)c(O)c1,-0.0929%,–
COc1ccc(C(Cl)=C(c2ccc(OC)cc2)c2ccc(OC)cc2)cc1,2.35%,–
C#C[C@]1(O)CC[C@H]2[C@@H]3CCC4=Cc5oncc5C[C@]4(C)[C@H]3CC[C@@]21C,-3.96%,–
C/C=C/c1ccc(O)c(OC)c1,-3.74% and -0.0356%,–
COc1ccc(C(=O)c2ccccc2)c(O)c1,-2.61% and -3.01%,–
O=C(O)c1ccc(S(=O)(=O)N(Cl)Cl)cc1,-0.128%,–
C=C[C@@]1(C)CC(=O)[C@]2(O)[C@@]3(C)[C@@H](O)CCC(C)(C)[C@@H]3[C@H](O)[C@H](OC(C)=O)[C@@]2(C)O1,-4.19%,–
CCOc1ccccc1C(N)=O,1.59%,–
Oc1c(Cl)cc(Cl)c(Cl)c1Cc1c(O)c(Cl)cc(Cl)c1Cl,–,7.94 µM (active) and 12.6 µM (active)
CCCCCCCCCCCCCCCC(=O)O,1.38%,–
NCCNc1cccc2ccccc12,1.04%,–
CN(C)C(=O)Nc1ccc(Cl)c(Cl)c1,3.41%,–
CCCN(CCC)S(=O)(=O)c1ccc(C(=O)O)cc1,-0.245% and -0.015%,–
CC(C)(C)CC(C)(C)c1ccc(O)c(-n2nc3ccccc3n2)c1,-5.96%,–
CCCCC(CC)COC(=O)c1ccc(N(C)C)cc1 (stereo not given),0.436% and -4.01%,–
CCOc1ccc(NC(C)=O)cc1,-2.67% and -5.43%,–
CCCCOC(=O)CC(CC(=O)OCCCC)(OC(C)=O)C(=O)OCCCC,-5.7%,–
CCCCCCCC/C=C\CCCCCCCCN,4.37%,–
NC(=O)c1ccccc1O,-1.87%,–

# Assay: qHTS assay for small molecule activators of the nuclear factor-kappa B (NF-kB) signaling pathway (AID 651749; active = well fitted activation curve with a large enough effect in the signal ratio; the % refers to the signal ratio; also: series mostly up to about 77 µM; % of control where 0% means no effect)
# Settings: NF-kB-bla ME-180 cells, beta-lactamase FRET ratio, 16 h; active compounds read high
# Procedure, shortened: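 NF-kB-bla ME-180 cells carrying a beta-lactamase reporter under an NF-kB response element, 2,000 cells/well, exposed to compound for 16 hr at 37C; FRET-based beta-lactamase fluorescence read-out of pathway activation.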
row,SMILES,activation
1,OC[C@H]1O[C@@H]2O[C@H]3[C@H](O)[C@@H](O)[C@@H](O[C@H]4[C@H](O)[C@@H](O)[C@@H](O[C@H]5[C@H](O)[C@@H](O)[C@@H](O[C@H]6[C@H](O)[C@@H](O)[C@@H](O[C@H]7[C@H](O)[C@@H](O)[C@@H](O[C@H]8[C@H](O)[C@@H](O)[C@@H](O[C@H]1[C@H](O)[C@H]2O)O[C@@H]8CO)O[C@@H]7CO)O[C@@H]6CO)O[C@@H]5CO)O[C@@H]4CO)O[C@@H]3CO,-1.13%
2,CCCCCCCCCCCCCC(=O)OC(C)C,0.876%
3,CCCCCCCCOc1ccc(C(=O)c2ccccc2)c(O)c1,-6.3%
4,COc1ccc(C(Cl)=C(c2ccc(OC)cc2)c2ccc(OC)cc2)cc1,3.39%
5,C#C[C@]1(O)CC[C@H]2[C@@H]3CCC4=Cc5oncc5C[C@]4(C)[C@H]3CC[C@@]21C,0.141%
6,COc1ccc(C(=O)c2ccccc2)c(O)c1,0.344% and -5.21%
7,O=C(O)c1ccc(S(=O)(=O)N(Cl)Cl)cc1,-0.114%
8,Oc1c(Cl)cc(Cl)c(Cl)c1Cc1c(O)c(Cl)cc(Cl)c1Cl,-1.07%
9,CCCCCCCCCCCCCCCC(=O)O,-0.401%
10,NCCNc1cccc2ccccc12,-0.261% and 2.79%
11,CCCN(CCC)S(=O)(=O)c1ccc(C(=O)O)cc1,0.183% and -3.09%
12,CC1(COc2ccc(CC3SC(=O)NC3=O)cc2)CCCCC1 (stereo not given),0.57%
13,CC(C)(C)CC(C)(C)c1ccc(O)c(-n2nc3ccccc3n2)c1,1.97%
14,CCCCCCCCCCCCCCCCO,-1.7%
15,CCCCC(CC)COC(=O)c1ccc(N(C)C)cc1 (stereo not given),-1.46% and -0.821%
16,C=C[C@H]1CN2CC[C@H]1C[C@@H]2[C@@H](O)c1ccnc2ccc(OC)cc12,-0.176%
17,CC1(C)OC[C@@H]2O[C@@]3(C(=O)O)OC(C)(C)O[C@H]3[C@@H]2O1,0.144%
18,CCCCOC(=O)CC(CC(=O)OCCCC)(OC(C)=O)C(=O)OCCCC,-0.845%
19,NC(=O)c1ccccc1O,-1.49%
